In PubChem BioAssay:
Activity calls are given as the source filed them.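 How the source made its calls: active means compound raises insulin release from rat beta cells at 5 mM glucose, no numeric limit stated; inactive means the rest.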

Experiment: stimulators of nuclear beta-catenin in C2C12, primary screen, imaging, WNT3A-conditioned medium, mouse C2C12, NPC library (AID 1117326)
Details: stimulation, at 2 µM, stronger effect = higher value
Further: reference of the scale not given here.

SMILES	nuclear beta-catenin stimulation [%]
CC(C)(C)c1cc(O)ccc1O	2.2
CCN(CC)C(=O)N[C@@H]1C=C2c3cccc4[nH]cc(c34)C[C@@H]2N(C)C1	-0.6
COc1cccc(C(=O)CCN[C@@H](C)[C@H](O)c2ccccc2)c1	-0.6
CC1(C)S[C@@H]2[C@H](N)C(=O)N2[C@@H]1C(=O)O	3
CCCN(CCC)C(=O)Cc1c(-c2ccc(Cl)cc2)nc2ccc(Cl)cn12	-0.8
Nc1ccccc1C(=O)O	1.3
COc1cc(CC#N)cc(OC)c1OC	1.2
C[C@H]1CNCCc2ccc(Cl)cc21	0.8
Nc1ccc(N)cc1	0.8
CC(C)(C)NC[C@H](O)c1ccc(O)cc1Cl	-0.2
Clc1ccccc1N1CCNCC1	-2.2
CCN(CC)N(O)N=O	0.7
CCN(CC)Cc1nccn1-c1ccc([N+](=O)[O-])cc1C(=O)c1ccccc1Cl	-0.2
O=c1[nH]c2cc(Cl)ccc2n1C1CCNCC1	19.6
Oc1ccccc1-c1ccccc1	-0.1
O=C(N[C@H]1N=C(c2ccccc2F)c2cccc3c2N(CC3)C1=O)c1cc2ccccc2[nH]1	1.4
COP(=S)(OC)SCN1C(=O)c2ccccc2C1=O	1.1
CC(C)NC(C)C	5.2
CNC(C)[C@@H](O)c1ccc(O)cc1 (stereo not given in full)	1.3
CCCOC(=O)c1cncn1C(C)c1ccccc1 (stereo not given)	0.7

SMILES	nuclear beta-catenin stimulation [%]
C1CN(P2(N3CC3)=NP(N3CC3)(N3CC3)=NP(N3CC3)(N3CC3)=N2)CCO1 (stereo not given)	0.7
N[C@@H](Cc1ccc(Oc2cc(I)c(O)c(I)c2)c(I)c1)C(=O)O	-0.5
CC[N+]1(CC)CCC(OC(=O)C(O)(c2ccccc2)c2ccccc2)C1 (stereo not given)	-1.8
COc1ccc2c(C(=O)c3ccc(Cl)cc3)c(C)n(CC(=O)O)c2c1	-0.8
S=C(SSC(=S)N1CCCCC1)N1CCCCC1	0.4
C[N+](C)(C)CCOC(=O)C(O)(c1ccccc1)c1ccccc1	-0.5
CNC(=O)NC(O)C(Cl)(Cl)Cl (stereo not given)	-0.2
C[C@]12C[C@@H]3S[C@H]3C[C@@H]1CC[C@H]1[C@H]3CC[C@@H](O)[C@@]3(C)CC[C@@H]12	-0.5
O=C(O)c1ccc(=O)[nH]c1	0.8
C#CCOC(C(=O)OCCN(C)C)(c1ccccc1)c1ccccc1	0.9
CC(=O)C1CCOC1=O (stereo not given)	1.2
C[C@]12C=CC(=O)C=C1CC[C@@H]1[C@@H]2CC[C@@]2(C)[C@H]1CC[C@]2(C)O	2.4
CN1CCc2cc(Cl)c(O)cc2[C@H]2c3ccccc3CC[C@@H]21	2.3
C[C@]12CC[C@H]3[C@@H](CCC4=CC(=O)CC[C@@]43C)[C@@H]1CC[C@@H]2C(=O)O	0.3
O=C1OC(c2ccc(O)c(S(=O)(=O)O)c2)(c2ccc(O)c(S(=O)(=O)O)c2)c2c(Br)c(Br)c(Br)c(Br)c21	4.7
CN1CCC(O)(c2ccc(F)cc2)C(C(=O)c2ccc(F)cc2)C1 (stereo not given)	1.6
CC(=O)O[C@H]1C[C@H](O[C@H]2[C@@H](O)C[C@H](O[C@@H]3[C@@H](O)C[C@H](O[C@H]4CC[C@@]5(C)[C@H](CC[C@@H]6[C@H]5C[C@@H](O)[C@]5(C)[C@@H](C7=CC(=O)OC7)CC[C@]65O)C4)O[C@@H]3C)O[C@@H]2C)O[C@H](C)[C@H]1O[C@@H]1O[C@H](CO)[C@@H](O)[C@H](O)[C@@H]1O	0.9
CCc1ccc(C2CCNCC2)cc1	-0.7
C=CCOC(Cn1ccnc1)c1ccc(Cl)cc1Cl (stereo not given)	2.5
C1CCC(NC2CCCCC2)CC1	2

Experiment: stimulators of insulin release from INS-1E, primary screen, cell-based, 5 mM glucose, NPC library (AID 1117329)
Details: rat INS-1E insulin secretion, at 10 µM, stronger effect = higher value

SMILES	insulin secretion stimulation
CC(C)(C)c1cc(O)ccc1O	0% (inactive)
CCN(CC)C(=O)N[C@@H]1C=C2c3cccc4[nH]cc(c34)C[C@@H]2N(C)C1	2.6% (inactive)
COc1cccc(C(=O)CCN[C@@H](C)[C@H](O)c2ccccc2)c1	8.8% (inactive)
CC1(C)S[C@@H]2[C@H](N)C(=O)N2[C@@H]1C(=O)O	-0.3% (inactive)
CCCN(CCC)C(=O)Cc1c(-c2ccc(Cl)cc2)nc2ccc(Cl)cn12	11.7% (inactive)
Nc1ccccc1C(=O)O	0.9% (inactive)
COc1cc(CC#N)cc(OC)c1OC	2.2% (inactive)
C[C@H]1CNCCc2ccc(Cl)cc21	16.9% (inactive)
Nc1ccc(N)cc1	-3.1% (inactive)
CC(C)(C)NC[C@H](O)c1ccc(O)cc1Cl	7.2% (inactive)
Clc1ccccc1N1CCNCC1	5.2% (inactive)
CCN(CC)N(O)N=O	-0.3% (inactive)
CCN(CC)Cc1nccn1-c1ccc([N+](=O)[O-])cc1C(=O)c1ccccc1Cl	7.4% (inactive)
O=c1[nH]c2cc(Cl)ccc2n1C1CCNCC1	3.8% (inactive)
Oc1ccccc1-c1ccccc1	-2.4% (inactive)
O=C(N[C@H]1N=C(c2ccccc2F)c2cccc3c2N(CC3)C1=O)c1cc2ccccc2[nH]1	3.5% (inactive)
COP(=S)(OC)SCN1C(=O)c2ccccc2C1=O	-0.9% (inactive)
CC(C)NC(C)C	4.3% (inactive)
CNC(C)[C@@H](O)c1ccc(O)cc1 (stereo not given in full)	4.8% (inactive)
CCCOC(=O)c1cncn1C(C)c1ccccc1 (stereo not given)	4.8% (inactive)

SMILES	insulin secretion stimulation
C1CN(P2(N3CC3)=NP(N3CC3)(N3CC3)=NP(N3CC3)(N3CC3)=N2)CCO1 (stereo not given)	2.5% (inactive)
N[C@@H](Cc1ccc(Oc2cc(I)c(O)c(I)c2)c(I)c1)C(=O)O	2.2% (inactive)
CC[N+]1(CC)CCC(OC(=O)C(O)(c2ccccc2)c2ccccc2)C1 (stereo not given)	3.25% (inactive)
COc1ccc2c(C(=O)c3ccc(Cl)cc3)c(C)n(CC(=O)O)c2c1	1.05% (inactive)
S=C(SSC(=S)N1CCCCC1)N1CCCCC1	-2.6% (inactive)
C[N+](C)(C)CCOC(=O)C(O)(c1ccccc1)c1ccccc1	1.1% (inactive)
CNC(=O)NC(O)C(Cl)(Cl)Cl (stereo not given)	-1% (inactive)
C[C@]12C[C@@H]3S[C@H]3C[C@@H]1CC[C@H]1[C@H]3CC[C@@H](O)[C@@]3(C)CC[C@@H]12	2.4% (inactive)
O=C(O)c1ccc(=O)[nH]c1	2.6% (inactive)
C#CCOC(C(=O)OCCN(C)C)(c1ccccc1)c1ccccc1	28.7% (active)
CC(=O)C1CCOC1=O (stereo not given)	3.7% (inactive)
C[C@]12C=CC(=O)C=C1CC[C@@H]1[C@@H]2CC[C@@]2(C)[C@H]1CC[C@]2(C)O	1.5% (inactive)
CN1CCc2cc(Cl)c(O)cc2[C@H]2c3ccccc3CC[C@@H]21	20.2% (active)
C[C@]12CC[C@H]3[C@@H](CCC4=CC(=O)CC[C@@]43C)[C@@H]1CC[C@@H]2C(=O)O	0.2% (inactive)
O=C1OC(c2ccc(O)c(S(=O)(=O)O)c2)(c2ccc(O)c(S(=O)(=O)O)c2)c2c(Br)c(Br)c(Br)c(Br)c21	0.75% (inactive)
CN1CCC(O)(c2ccc(F)cc2)C(C(=O)c2ccc(F)cc2)C1 (stereo not given)	5% (inactive)
CC(=O)O[C@H]1C[C@H](O[C@H]2[C@@H](O)C[C@H](O[C@@H]3[C@@H](O)C[C@H](O[C@H]4CC[C@@]5(C)[C@H](CC[C@@H]6[C@H]5C[C@@H](O)[C@]5(C)[C@@H](C7=CC(=O)OC7)CC[C@]65O)C4)O[C@@H]3C)O[C@@H]2C)O[C@H](C)[C@H]1O[C@@H]1O[C@H](CO)[C@@H](O)[C@H](O)[C@@H]1O	0.8% (inactive)
CCc1ccc(C2CCNCC2)cc1	4% (inactive)
C=CCOC(Cn1ccnc1)c1ccc(Cl)cc1Cl (stereo not given)	6.1% (inactive)
C1CCC(NC2CCCCC2)CC1	1.3% (inactive)
